Mtb FBA inh: inhibits M. tuberculosis FBA enzyme; purified M. tuberculosis FBA, fluorescence read-out; inhibition, % at 1 µM; AID 588726; actives 2.3% (n = 360,000);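 further: 0% = vehicle and 100% = reference inhibitor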
Target sequence (P9WQA3 whole entry, looked up): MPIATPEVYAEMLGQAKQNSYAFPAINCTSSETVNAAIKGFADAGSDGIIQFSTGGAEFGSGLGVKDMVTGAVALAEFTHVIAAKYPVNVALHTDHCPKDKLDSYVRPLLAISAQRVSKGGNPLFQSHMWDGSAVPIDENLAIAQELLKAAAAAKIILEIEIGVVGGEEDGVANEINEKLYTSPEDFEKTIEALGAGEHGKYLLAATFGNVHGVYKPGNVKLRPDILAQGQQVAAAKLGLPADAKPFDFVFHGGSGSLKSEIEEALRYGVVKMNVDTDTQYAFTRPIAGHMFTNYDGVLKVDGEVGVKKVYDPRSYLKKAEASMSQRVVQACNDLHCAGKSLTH
Vc quorum ag: quorum light induction in luxS cqsA deficient V. cholerae; V. cholerae BH1578 lux reporter, luminescence, 6 h; activation, % at 18.7 µM; actives 0.16% (n = 350,000); in the data active means activation mostly above about 9.7%, no sharp cut-off
Mtb BioA inh: blocks M. tuberculosis BioA enzyme activity. inhibition, % at 9.99 µM. actives 0.096% (n = 360,000). purified M. tuberculosis BioA enzyme, plate reader; in the data active means inhibition above about 40%
GDH-TPI counter-1: counter-screen for M. tuberculosis FBA inhibitors: GDH-TPI coupled enzymes; AID 588335; GDH-TPI coupled enzyme counterscreen, NADH absorbance; inhibition, % at 4.8 µM; actives 1.2% (n = 360,000); in the data active means inhibition above about 30%;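 further: 0% = DMSO wells and 100% = wells lacking the enzyme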
Mtb FBA inh conf: confirmation of M. tuberculosis fructose-bisphosphate aldolase inhibitors | shares compounds with Mtb FBA inh | purified M. tuberculosis FBA, fluorescence read-out | inhibition, % at 1 µM | actives 78% (n = 5,600) | AID 651616;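 further: 0% = vehicle wells and 100% = reference inhibitor wells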
GDH-TPI counter-2: inhibits GDH-TPI coupling enzymes, flagging Mtb FBA hits | shares compounds with Mtb FBA inh | GDH-TPI coupled enzyme counterscreen, fluorescence | inhibition, % at 1 µM | actives 81% (n = 5,600) | AID 652141; in the data active means inhibition above about 10%
GDH-TPI dose: inhibits GDH-TPI coupling enzymes in dose response; shares compounds with Mtb FBA inh; GDH-TPI coupled enzyme assay, fluorescence, artifact counterscreen; IC50, µM; actives 79% (n = 170); AID 652145; call rule not given here
Numbers without * were called inactive. The list is not random: actives were taken first. Their share in the collection is about 3%. Unless noted, no stated cut-off is given here; in the data, active means inhibition above about 27%; inactive means the rest.

COC(=O)Nc1nnc(-c2ccc(OC)cc2)s1 was read as Mtb FBA inh 43.2*, Vc quorum ag -0.4, GDH-TPI counter-1 15.7, Mtb FBA inh conf 58.2* and GDH-TPI counter-2 56.2*.
Screening CCCN(CCC)CCNC(=O)c1cc2c(=O)n(CC)c3ccccc3c2s1 returned Mtb FBA inh 27.9*, Vc quorum ag -0.4, Mtb BioA inh -0.9, GDH-TPI counter-1 22.5, Mtb FBA inh conf 63.5* and GDH-TPI counter-2 54.9*.
Screening NC(=O)c1cccc2cc3ccccc3cc12 returned Mtb FBA inh 36.6*, Vc quorum ag -0.5, GDH-TPI counter-1 4.2, Mtb FBA inh conf 9.2 and GDH-TPI counter-2 6.1.
`CC1=C(C(=O)Nc2ccccc2C(=O)NC2CCC(C)CC2)SCCO1` (stereo unspecified) gave Mtb FBA inh 37.4*, Vc quorum ag -0.4, Mtb BioA inh 8.1, GDH-TPI counter-1 -4.3, Mtb FBA inh conf 19.8 and GDH-TPI counter-2 17.1*.
`COc1cc2c(cc1OC)C(C)N(C(=O)c1cc3c(s1)-c1c(C)cccc1OC3)CC2` (stereo unspecified) gave Mtb FBA inh 30.6*, Vc quorum ag -0.2, Mtb BioA inh -1.4, GDH-TPI counter-1 11.9, Mtb FBA inh conf 138.6* and GDH-TPI counter-2 97.0*.
For COc1ccc2c(c1)c(=O)oc1cc(OCC(=O)NCC3CCC(C(=O)O)CC3)ccc12 (stereo unspecified) the results were Mtb FBA inh 15.4, Vc quorum ag -0.6, Mtb BioA inh 3.2 and GDH-TPI counter-1 10.8.
Screening N=c1oc2cc(O)ccc2cc1C(=O)Nc1ccc(Cl)cc1 returned Mtb FBA inh 102.8*, Vc quorum ag -0.3, Mtb BioA inh -4.4, GDH-TPI counter-1 10.2, Mtb FBA inh conf active and GDH-TPI counter-2 active.
For CCOc1ccc(S(=O)(=O)NCC2CCCO2)c2cccnc12 (stereo unspecified) the results were Mtb FBA inh 28.0*, Vc quorum ag -11.1, Mtb BioA inh -1.2, GDH-TPI counter-1 1.3, Mtb FBA inh conf active and GDH-TPI counter-2 active.
COc1ccccc1CCN1CCCC(CN(C)C(=O)c2ccoc2)C1 (stereo unspecified) was read as Mtb FBA inh -1.8, Vc quorum ag -4.6, Mtb BioA inh 0.4 and GDH-TPI counter-1 0.0.
Screening COc1ccc(CNC(=O)C2Cc3c(-c4ccc5c(c4)OCO5)ccnc3O2)cc1OC (stereo unspecified) returned Mtb FBA inh 30.8*, Vc quorum ag inactive, Mtb BioA inh 3.0, GDH-TPI counter-1 7.5, Mtb FBA inh conf active and GDH-TPI counter-2 active.
O=C(c1cnn2c(C(F)(F)F)cc(-c3ccco3)nc12)N1CCCCCC1 was read as Mtb FBA inh 2.6, Vc quorum ag -3.4, Mtb BioA inh -1.8 and GDH-TPI counter-1 16.6.
Screening CCC#CCN(Cc1ccccc1Br)[C@H](/C=C/c1ccccc1)[C@@H](O)Cc1ccccc1 returned Mtb BioA inh -1.3.
`Cc1nc2ncnn2c(C)c1Cc1cccc(F)c1` gave Mtb FBA inh 4.5, Vc quorum ag -0.3, Mtb BioA inh 0.8 and GDH-TPI counter-1 -12.9.
For O=C1NC(c2ccc3ccccc3c2)Nc2ccccc21 (stereo unspecified) the results were Mtb FBA inh 50.5*, Vc quorum ag -4.0, Mtb BioA inh 1.1, GDH-TPI counter-1 7.6, Mtb FBA inh conf 71.2* and GDH-TPI counter-2 87.4*.
Screening Cc1ccccc1CS(=O)(=O)CCC(=O)N1CCN(c2ccc(N3CCOCC3)nn2)CC1 returned Mtb FBA inh 35.0*, Vc quorum ag -0.4, GDH-TPI counter-1 0.0, Mtb FBA inh conf 66.4* and GDH-TPI counter-2 59.5*.
For CC(C)CCNC(=O)c1c(N)n(CC2CCCO2)c2nc3ccccc3nc12 (stereo unspecified) the results were Mtb FBA inh 18.8, Vc quorum ag -0.2, Mtb BioA inh 0.8 and GDH-TPI counter-1 11.7.
CCCN1[C@H](C(=O)NCCOC)[C@@H](CO)[C@@H]2Cn3c(ccc(-c4cccc(C(=O)N(C)C)c4)c3=O)[C@@H]21 was read as Mtb BioA inh 1.4.
`CC(C)C(=O)Nc1ccc(-c2nnc(-c3ccccc3)o2)cc1` gave Mtb FBA inh 33.1*, Vc quorum ag -0.1, Mtb BioA inh -0.4, GDH-TPI counter-1 -0.7, Mtb FBA inh conf 47.2* and GDH-TPI counter-2 35.5*.
For CCOc1cc(C(=S)N2CCOCC2)ccc1OC(=O)c1cc(OC)c(OC)c(OC)c1 the results were Mtb FBA inh 3.2, Vc quorum ag 7.7, Mtb BioA inh 1.1 and GDH-TPI counter-1 -6.0.
For CCOC(=O)c1c(NC(=O)COC(=O)Cc2n[nH]c(=O)c3ccccc23)sc(C(=O)N(C)C)c1C the results were Mtb FBA inh -3.2, Vc quorum ag inactive and GDH-TPI counter-1 6.5.
Fc1cccc2sc(Nc3nc4cc5c(cc4s3)OCO5)nc12 was read as Mtb FBA inh 34.9*, Vc quorum ag inactive, Mtb BioA inh -1.9, GDH-TPI counter-1 18.6, Mtb FBA inh conf 128.0* and GDH-TPI counter-2 93.0*.
COc1ccc(NC(=O)c2ccc(S(=O)(=O)N3CC(C)CC(C)C3)cc2)cc1S(N)(=O)=O (stereo unspecified) was read as Mtb FBA inh 38.9*, Vc quorum ag 0.7, Mtb BioA inh -0.4, GDH-TPI counter-1 18.2, Mtb FBA inh conf 179.6* and GDH-TPI counter-2 152.0*.
For CC(C)CCN(CCC(C)C)CC(O)Cn1c2ccccc2c(=O)c2ccccc21 (stereo unspecified) the results were Mtb FBA inh 30.9*, Vc quorum ag -0.3, Mtb BioA inh 0.4, GDH-TPI counter-1 -1.5, Mtb FBA inh conf 45.1* and GDH-TPI counter-2 35.0*.
CCS(=O)(=O)Nc1ccc(C2=NN(S(C)(=O)=O)C(c3cccs3)C2)cc1 (stereo unspecified) was read as Mtb FBA inh 93.2*, Vc quorum ag 0.9, GDH-TPI counter-1 0.0, Mtb FBA inh conf 56.9* and GDH-TPI counter-2 44.6*.
Screening Cc1nn(C)cc1NC(=O)C[C@@H]1CC[C@@H]2[C@@H](COc3ccc(NC(=O)NC(C)C)cc3C(=O)N2C)O1 returned Mtb BioA inh 1.8.
For Cc1noc(C)c1S(=O)(=O)N(C)C[C@H]1OCCCC[C@H](C)Oc2ccc(NC(=O)NC3CCCCC3)cc2C(=O)N([C@H](C)CO)C[C@@H]1C the results were Mtb BioA inh -0.9.
For O=C(CSc1cccs1)NCCc1ccccc1 the results were Mtb FBA inh 2.3, Vc quorum ag -0.1 and GDH-TPI counter-1 6.5.
For COc1ccc(C2=NN(c3ccccc3)C(c3ccc(OC)c(OC)c3)C2)cc1 (stereo unspecified) the results were Mtb FBA inh 79.5*, Vc quorum ag inactive, Mtb BioA inh -2.7, GDH-TPI counter-1 10.6, Mtb FBA inh conf 52.7* and GDH-TPI counter-2 50.6*.
`CCCc1cc(NC(=O)COC(=O)c2nccnc2N)n(-c2ccccc2)n1` gave Mtb FBA inh 84.7*, Vc quorum ag -1.3, Mtb BioA inh -2.3, GDH-TPI counter-1 16.4, Mtb FBA inh conf 51.0* and GDH-TPI counter-2 44.6*.
Screening O=C(Cc1cc(=O)oc2cc(O)ccc12)N[C@@H](Cc1c[nH]c2ccccc12)C(=O)O returned Mtb FBA inh 37.1*, Vc quorum ag inactive, Mtb BioA inh -1.3, GDH-TPI counter-1 17.6, Mtb FBA inh conf active and GDH-TPI counter-2 160.9*.

Bioassay records: PubChem BioAssay, several laboratories
